Our source for the composite z-score and z-score values is PubChem BioAssay.

Activity calls are given as the source filed them.

The nature of assay [1]: binders of probe aFSTL3 on microarray, primary screen, stem cell growth factor project, biochemical, small-molecule microarray, fluorescence 635/667 (AID 1064).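 Note: measures binding of the biotinylated anti-FSTL3 antibody to printed compounds.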 As to conditions: higher = more signal.
Assay [2] can be described thus: binders from COS7 lysate, DM2A8 probe, primary screen, torsin A project, cell lysate, small-molecule microarray, fluorescence 635/667 (AID 1065). As to conditions: higher = more signal, COS7 lysate expressing mutant human TOR1A.
Assay [3] can be described thus: binders of probe aFGF2 on microarray, primary screen, stem cell growth factor project, biochemical, small-molecule microarray, fluorescence 635/667 (AID 1067).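 Note: measures binding of biotinylated aFGF2 protein to printed compounds on slides; z-score merges feature fluorescence and signal-to-noise across triplicate slides.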 The following applies: higher = more signal.
Assay [4] is described as follows: binders of probe aFGF10 on microarray, primary screen, stem cell growth factor project, biochemical, small-molecule microarray, fluorescence 635/667 (AID 1071).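 Note: score merges 667 nm spot intensity and signal to noise from triplicate slides.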 The following applies: higher = more signal.
Assay [5] has as its target Neurogenic locus notch homolog protein 2 (Homo sapiens) (UniProt Q04721). Briefly: Notch2 binders on small-molecule microarrays, primary screen, biochemical, small-molecule microarray, 635 nm fluorescence, stem cell growth factors (AID 1073). As to conditions: Notch2 binding, higher = more signal.
Assay [6] has as its target Pro-neuregulin-1, membrane-bound isoform (Homo sapiens) (UniProt Q02297). Briefly: NRG1 binders on small-molecule microarrays, primary screen, psychiatric disease protein project, biochemical, small-molecule microarray, fluorescence 635/667 (AID 1075).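 Note: score combines 667 nm spot fluorescence with signal to noise.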 As to conditions: NRG1 binding, 635 nm fluorescence, higher = more signal.
Assay [7] deals with Neuregulin-1 EGF-like domain. Briefly: binders of neuregulin-1 EGF-like domain, primary screen, biochemical, small-molecule microarray, 635 nm fluorescence (AID 1081).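 Note: binding of the protein to compounds printed on small-molecule microarray slides.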 As to conditions: small-molecule microarray binding, higher = more signal.
Assay [8] in a line: FRG1 promoter luciferase signal modulators, primary screen, FRG1 inhibition for FSHD, cell-based, C2C12 myotubes, firefly/Renilla luciferase, luminescence (AID 1084). The following applies: higher = more signal, called active from +8 up or from −8 down.
Assay [9] is described as follows: binders of probe aFST on microarray, primary screen, stem cell growth factor project, biochemical, small-molecule microarray, fluorescence 635/667 (AID 1086).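 Note: score merges 667 nm fluorescence with signal-to-noise of each printed compound spot.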 As to conditions: higher = more signal.
Assay [10] can be described thus: binders of probe aHhip on microarray, primary screen, stem cell growth factor project, biochemical, small-molecule microarray, fluorescence 635/667 (AID 1087).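 Note: score merges spot fluorescence at 667nm with spot signal to noise ratio.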 As to conditions: higher = more signal.

Sequence of Pro-neuregulin-1, membrane-bound isoform (Homo sapiens) (Q02297 whole entry, looked up, the tested form may be a part, canonical isoform): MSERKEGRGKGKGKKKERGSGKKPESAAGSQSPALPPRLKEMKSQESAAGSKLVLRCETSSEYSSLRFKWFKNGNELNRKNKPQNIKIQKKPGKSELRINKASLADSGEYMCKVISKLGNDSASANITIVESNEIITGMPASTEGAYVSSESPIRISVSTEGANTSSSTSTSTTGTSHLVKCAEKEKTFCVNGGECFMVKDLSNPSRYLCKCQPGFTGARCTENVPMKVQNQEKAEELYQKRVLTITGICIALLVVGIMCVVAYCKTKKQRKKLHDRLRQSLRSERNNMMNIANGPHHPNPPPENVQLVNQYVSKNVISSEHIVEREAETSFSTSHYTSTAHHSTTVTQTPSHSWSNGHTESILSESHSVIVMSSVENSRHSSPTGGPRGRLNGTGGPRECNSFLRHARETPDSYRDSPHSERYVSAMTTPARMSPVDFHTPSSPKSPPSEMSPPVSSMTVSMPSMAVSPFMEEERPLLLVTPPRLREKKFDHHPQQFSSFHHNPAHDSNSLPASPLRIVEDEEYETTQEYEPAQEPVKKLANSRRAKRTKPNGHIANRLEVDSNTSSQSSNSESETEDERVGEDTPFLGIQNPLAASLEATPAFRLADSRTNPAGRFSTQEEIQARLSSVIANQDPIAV
Sequence of Neurogenic locus notch homolog protein 2 (Homo sapiens) (Q04721 whole entry, looked up, canonical isoform): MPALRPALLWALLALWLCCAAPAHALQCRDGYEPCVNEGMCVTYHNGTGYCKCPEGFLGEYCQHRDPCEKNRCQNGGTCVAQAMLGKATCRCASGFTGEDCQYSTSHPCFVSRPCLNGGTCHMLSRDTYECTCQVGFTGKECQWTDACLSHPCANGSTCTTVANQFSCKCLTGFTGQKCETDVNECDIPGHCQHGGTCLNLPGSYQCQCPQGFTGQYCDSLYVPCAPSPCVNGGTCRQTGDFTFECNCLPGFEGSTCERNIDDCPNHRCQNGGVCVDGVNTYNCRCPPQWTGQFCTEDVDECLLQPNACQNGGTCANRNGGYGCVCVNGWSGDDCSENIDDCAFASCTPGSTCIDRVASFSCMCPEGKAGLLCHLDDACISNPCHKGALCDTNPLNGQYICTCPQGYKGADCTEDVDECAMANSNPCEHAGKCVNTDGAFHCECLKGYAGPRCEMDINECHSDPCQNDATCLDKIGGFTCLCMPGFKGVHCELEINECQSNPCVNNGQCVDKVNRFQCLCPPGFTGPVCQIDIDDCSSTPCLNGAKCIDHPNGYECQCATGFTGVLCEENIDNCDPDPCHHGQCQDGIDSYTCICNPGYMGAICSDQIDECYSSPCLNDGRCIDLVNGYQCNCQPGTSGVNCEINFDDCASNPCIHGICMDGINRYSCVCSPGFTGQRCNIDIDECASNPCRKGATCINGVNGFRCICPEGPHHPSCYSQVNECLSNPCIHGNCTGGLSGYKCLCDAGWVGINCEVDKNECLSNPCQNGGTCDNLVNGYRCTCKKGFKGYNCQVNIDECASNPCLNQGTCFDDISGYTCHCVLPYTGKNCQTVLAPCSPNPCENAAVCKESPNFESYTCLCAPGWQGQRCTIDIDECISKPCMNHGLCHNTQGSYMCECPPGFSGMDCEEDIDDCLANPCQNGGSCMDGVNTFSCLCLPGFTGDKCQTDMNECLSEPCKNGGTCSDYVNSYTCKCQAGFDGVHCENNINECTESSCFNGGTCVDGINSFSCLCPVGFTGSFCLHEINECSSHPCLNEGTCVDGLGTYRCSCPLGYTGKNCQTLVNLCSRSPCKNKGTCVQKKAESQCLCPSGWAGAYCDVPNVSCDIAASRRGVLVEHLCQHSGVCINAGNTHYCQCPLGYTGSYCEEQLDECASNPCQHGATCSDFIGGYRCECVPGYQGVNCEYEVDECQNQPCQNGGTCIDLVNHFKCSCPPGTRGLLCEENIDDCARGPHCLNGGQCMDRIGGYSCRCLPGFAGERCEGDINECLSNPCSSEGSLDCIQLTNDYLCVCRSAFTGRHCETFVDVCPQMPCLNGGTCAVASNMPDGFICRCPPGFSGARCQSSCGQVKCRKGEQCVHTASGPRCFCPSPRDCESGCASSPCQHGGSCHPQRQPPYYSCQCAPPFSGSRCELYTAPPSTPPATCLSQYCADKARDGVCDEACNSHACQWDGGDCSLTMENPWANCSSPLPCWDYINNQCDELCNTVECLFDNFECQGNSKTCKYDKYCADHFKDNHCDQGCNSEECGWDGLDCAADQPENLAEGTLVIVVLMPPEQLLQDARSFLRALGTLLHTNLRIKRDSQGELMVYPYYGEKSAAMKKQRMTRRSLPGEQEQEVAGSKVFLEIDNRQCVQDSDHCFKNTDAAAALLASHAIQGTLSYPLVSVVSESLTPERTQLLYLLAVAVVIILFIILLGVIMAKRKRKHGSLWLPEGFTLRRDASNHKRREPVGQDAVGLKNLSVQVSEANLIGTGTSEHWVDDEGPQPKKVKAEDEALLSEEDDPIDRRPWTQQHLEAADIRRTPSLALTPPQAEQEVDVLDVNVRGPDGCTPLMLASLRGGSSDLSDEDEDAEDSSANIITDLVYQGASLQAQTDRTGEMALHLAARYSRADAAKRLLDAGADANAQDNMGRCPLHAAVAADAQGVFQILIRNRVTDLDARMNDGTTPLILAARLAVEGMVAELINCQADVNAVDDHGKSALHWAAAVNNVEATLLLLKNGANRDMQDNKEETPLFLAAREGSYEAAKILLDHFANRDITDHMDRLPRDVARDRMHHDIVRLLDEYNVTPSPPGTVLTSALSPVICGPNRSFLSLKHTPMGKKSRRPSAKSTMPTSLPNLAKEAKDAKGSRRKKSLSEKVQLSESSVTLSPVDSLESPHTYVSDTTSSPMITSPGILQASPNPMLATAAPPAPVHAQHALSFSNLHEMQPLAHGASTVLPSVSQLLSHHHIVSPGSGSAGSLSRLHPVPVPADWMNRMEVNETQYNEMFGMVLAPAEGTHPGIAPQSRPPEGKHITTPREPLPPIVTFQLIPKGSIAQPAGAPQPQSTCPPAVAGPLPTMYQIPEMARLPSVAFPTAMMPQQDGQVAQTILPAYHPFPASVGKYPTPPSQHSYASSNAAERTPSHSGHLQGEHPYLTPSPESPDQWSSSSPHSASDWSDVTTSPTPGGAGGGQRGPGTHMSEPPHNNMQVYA

Take `O=C1C2C=CC(C(O)c3ccc(B(O)O)cc3)N(Nc3ccccc3)C2C(=O)N1c1ccccc1` (stereo not given): the composite z-score was 0.72 in [1]; 0.0762 in [2]; 0.0533 in [3]; -0.132 in [4]; 0.971 in assay [5]; 1.38 in assay [6]. Besides, the composite z-score in [7] was -0.401; in assay [9], 0.302; in assay [10], -0.299. In assay [8], the z-score is 4.59 (inactive).

Regarding `COC(=O)c1ccc(OC)c(/C=C\CC(OC(C)=O)c2ccccc2)c1` (stereo not given), the composite z-score is 0.428 in [1]; -0.284 in [2]; -0.138 in assay [3]; 0.229 in assay [4]; 1.2 in [5]; 0.993 in [6]. Besides, the composite z-score in assay [7] was 0.971; in [9] it was -0.405; in assay [10], 0.206. Besides, the z-score in assay [8] is -1.21 (inactive).

Turning to `CC(C)N1C(=O)c2ccccc2[C@@H](C(=O)NCCCN(C)C)[C@@H]1c1ccc(CO)cc1`, the composite z-score in assay [1] is 0.878; in assay [2] it was -0.194; in assay [3], -0.0502; in assay [4], -0.086; in assay [5] it was 0.102; in assay [6], 1.78. For the same molecule, the composite z-score came to 1.11 in assay [7], 0.908 in assay [9] and 0.0066 in [10]. Besides, the z-score in [8] is 0.0159 (inactive).

Consider `CC(C)=CCCC(C)=CC(O)C1C=CC2C(=O)N(c3ccccc3)C(=O)C2N1Nc1ccccc1` (stereo not given), for which the composite z-score in [1] is 0.475; in [2], 0.135; in assay [3] it was 0.155; in [4], 1.16; in [5] it was 1.64; in [6], 1.17. Also, the composite z-score in assay [7] was 1.06; in [9], 1.6; in [10], 0.0497. Moreover, the z-score in assay [8] is -2.84 (inactive).

Regarding `COc1ccc(C#Cc2ccc3c(c2)[C@]2(C(=O)N3)[C@H](c3ccc(O)cc3)N3[C@H](c4ccccc4)[C@H](c4ccccc4)OC(=O)[C@H]3[C@@H]2C(=O)N2CCCCCCC2)cc1`, the composite z-score in assay [1] is 3.42; in [2], 0.524; in assay [3] it was 0.858; in assay [4], 0.488; in assay [5], 1.39; in [6], 1.01. For the same molecule, the composite z-score in assay [7] worked out at 1.25; in assay [9], 3.25; in [10], 0.0914. Besides, the z-score in assay [8] was -0.263 (inactive).

As to `C=CC[C@@]1(C(=O)NCC(O)CO)N=C(c2ccc(OCCCO)cc2)O[C@@H]1c1ccccc1N=[N+]=[N-]` (stereo not given in full), the composite z-score in [1] came to 0.638; in assay [2] it was 1.22; in assay [3], 0.0485; in assay [4], 0.12; in assay [5] it was 0.579; in assay [6] it was 1.71. The composite z-score worked out at 1.3 in assay [7], 1.39 in [9] and 0.158 in assay [10]. In [8], the z-score is 3.08 (inactive).

For `O=C1C2C=CC(C(O)c3ccc(F)cc3)N(Nc3ccccc3)C2C(=O)N1c1ccccc1` (stereo not given), the composite z-score in assay [1] stood at 0.719; in assay [2], 0.616; in assay [3], 0.0332; in assay [4], 0.407; in [5], 0.314; in assay [6], 0.828. The composite z-score in assay [7] turned out to be 1.14; in assay [9], 0.593; in assay [10] it was 0.0053. The z-score in assay [8] is -1.65 (inactive).

As for `COC(=O)[C@@]1(Cc2ccc(F)cc2)[C@H]2c3cc(C(=O)N4CCCC4)n(Cc4cccc5ccccc45)c3C[C@H]2CN1C(=O)c1ccccc1`, the composite z-score in [1] stood at 0.242; in [2], 0.312; in assay [3], 0.148; in assay [4], 0.62; in assay [5] it was 1.57; in assay [6], 2.16. Further, the composite z-score was 1.35 in assay [7], 0.558 in assay [9] and 0.762 in assay [10]. The z-score in [8] was 0.272 (inactive).

As for `Cc1ccc(S[C@]2(C(=O)NCc3ccccc3)CC(=O)N(Cc3ccccc3Cl)[C@@H]2c2ccc(CO)cc2I)cc1`, the composite z-score was 0.715 in [1]; -1.06 in assay [2]; -0.104 in assay [3]; -0.638 in assay [4]; -0.848 in [5]; 0.288 in [6]. Moreover, the composite z-score in [7] is 0.539; in assay [9], -0.319; in assay [10], -0.0645. The z-score in assay [8] is -0.0143 (inactive).

For `O=C1O[C@@H](c2ccccc2)[C@@H](c2ccccc2)N2[C@@H](c3ccc(O)cc3)[C@]3(C(=O)Nc4ccc(C#CC5(O)CCCCCC5)cc43)[C@@H](C(=O)N3CCCCCCC3)[C@H]12`, the composite z-score is 2.55 in [1]; 2 in [2]; 0.764 in [3]; 0.876 in assay [4]; 1.66 in assay [5]; 2.49 in assay [6]. The composite z-score in [7] worked out at 1.27; in [9] it was 2.79; in assay [10], 0.67. Besides, the z-score in assay [8] was -0.849 (inactive).

As for `COC(=O)[C@@]1(Cc2ccccc2)[C@H]2c3cc(C(=O)N(C)C)n(Cc4c(-c5ccccc5)noc4C)c3C[C@H]2CN1C(=O)c1ccccc1`, the composite z-score in assay [1] was 0.948; in assay [2], -0.287; in assay [3] it was 0.308; in assay [4], 0.346; in [5], 1.66; in [6], 1.81. For the same molecule, the composite z-score in assay [7] amounted to 1.24; in [9], 1.41; in assay [10], 0.162. The z-score in [8] was 1.6 (inactive).

Take `CCN(CC)c1ccc(N2CC=CC34O[C@@H]5C=CCCOC(=O)C5[C@H]3C(=O)N(CCCCCO)[C@@H]4C2=O)cc1` (stereo not given in full): the composite z-score in [1] was 0.373; in assay [2], 2.13; in assay [3] it was -0.116; in [4], -0.851; in assay [5], -0.788; in assay [6] it was 1.78. For the same molecule, the figures for the composite z-score in assay [7], in assay [9] and in [10] were 1.01, 0.37 and -0.226, respectively. Moreover, the z-score in assay [8] was -0.736 (inactive).

Turning to `COc1c(C)cc(-c2cc3c(c(-c4ccc(Oc5ccccc5)cc4)n2)[Si](C(C)C)(C(C)C)OC3)cc1C`, the composite z-score in assay [1] is -0.128; in assay [2], -0.0685; in [3], -0.147; in [4], -0.114; in [5], 0.104; in [6], -0.0614. In addition, the composite z-score in assay [7] is -1.06; in assay [9], 0.0723; in assay [10], -0.353. In addition, in assay [8], the z-score is 0.643 (inactive).

As for `COCCOC(=O)N1C(=O)[C@@]2(c3cc(C#CCCO)ccc31)[C@H](c1ccc(O)cc1)N1[C@H](c3ccccc3)[C@H](c3ccccc3)OC(=O)[C@H]1[C@@H]2C(N)=O`, the composite z-score in [1] was 1.04; in [2], 0.751; in assay [3] it was -0.0173; in [4], 0.203; in [5], -0.982; in assay [6], 1.08. In addition, the composite z-score in assay [7] turned out to be 1.42; in [9], 0.102; in assay [10], 0.113. The z-score in [8] was -0.966 (inactive).

On to `C=CCC(OC(C)=O)[C@@H]1[C@@H](N(Cc2cccc3ccccc23)C(=O)c2ccc(C)cc2)c2cc(OCCCO)ccc2N1C(=O)Cc1ccc(OC)cc1` (stereo not given in full), for which the composite z-score is -0.186 in assay [1]; 0.307 in assay [2]; -0.117 in assay [3]; 0.29 in assay [4]; 0.0151 in assay [5]; 0.0635 in assay [6]. For the same molecule, the figures for the composite z-score in assay [7], in [9] and in assay [10] were -0.391, 0.146 and -0.0994, respectively. Further, in assay [8], the z-score is -1.71 (inactive).

Consider `COC(=O)[C@@]1(Cc2ccc(OC)cc2)[C@H]2c3cc(C(=O)N4CCCC4)n(Cc4cc(F)cc5c4OCOC5)c3C[C@H]2CN1C(=O)c1ccccc1`, for which the composite z-score in [1] was 0.152; in [2], -0.0429; in assay [3], 0.275; in assay [4], 0.535; in assay [5] it was 1.74; in assay [6], 2.29. Besides, the composite z-score worked out at 1.28 in assay [7], 0.83 in assay [9] and 1.14 in assay [10]. In addition, in assay [8], the z-score is 1.61 (inactive).

For the molecule `CCCCCN1CC=CC23O[C@@H]4C=CCOC(=O)[C@@H]4[C@H]2C(=O)N(CCCO)[C@@H]3C1=O` (stereo not given in full), the composite z-score in assay [1] is -0.295; in [2], 0.777; in assay [3], -0.195; in assay [4], -0.549; in [5], -0.661; in [6], 2.05. Further, the composite z-score in [7] is 1.27; in [9] it was -0.643; in assay [10] it was -0.236. Moreover, the z-score in assay [8] was -0.482 (inactive).
